Data published in PubChem BioAssay (Tox21).
Records with an inconclusive call do not appear. Some structures have more than one record in an assay (separate samples or runs), and their calls can disagree. Activity calls are given as the source filed them. Calls come from the whole dose curve.

Experiment: p53 small molecule agonists, cell-based qHTS assay with human liver microsomes: qHTS cell viability counter screen (AID 1963579); note: nearly all actives have a fitted effect of over 45% in size
Settings: p53RE-bla HCT-116 viability, ATP luminescence, 16 h, HLM; series mostly up to 66 µM; activity change, negative = cytotoxicity: at the top concentration
Source text: National Center for Advancing Translational Sciences [NCATS]
Division of Preclinical Innovation [DPI]
U.S. Environmental Protection Agency [EPA]
National Institutes of Environmental Health Sciences [NIEHS]
National Toxicology Program [NTP]
U.S. Food and Drug Administration [FDA]
p53, a tumor suppressor protein, is activated following cellular insult, including DNA damage and other cellular stresses. The activation of p53 regulates cell fate by inducing DNA repair, cell cycle arrest, apoptosis, or cellular senescence. The activation of p53, therefore, is a good indicator of DNA damage and other cellular stresses. […] The activation of the reporter gene under culture conditions can be detected by fluorescence intensity. This cell line was used to screen the Tox21 10K compound library in the condition of presence of human liver microsomes and to identify agonists that activate the p53 signaling pathway after in vitro metabolic activation (Ooka et al., Archive of Toxicology 96:1975-1987, 2022).
Tox21 Assay Protocol Summary:
The p53RE-bla cells were dispensed at 4,000cells/3ul/well in 1536-well black-clear bottom plates. After the assay plates were incubated at 37 C, 5% CO2 incubator for 5 hours, 23 nL of compounds dissolved in DMSO, positive controls or DMSO only was transferred to the assay plate. Following compound addition, 3 uL of human liver microsomes (XenoTech, Kansas City, KS) at final concentration of 0.5 mg/mL and 1uL of B-Nicotinamide adenine dinucleotide 2'-phosphate (NADPH) at final concentration of 0.5 mg/mL were transferred to the assay plate. The plates were incubated at 37 C for 16 hours. 1 uL of LiveBLAzer detection mixture was added to each well and the plates were incubated at room temperature in the dark for 2 h. Fluorescence intensity at 460 and 530 nm emission and 405 nm excitation were measured by an Envision plate reader. For cell viability readout that measures cytotoxicity, 4 ul/well of CellTiter-Glo reagent was added into the assay plates using a Flying Reagent Dispenser. After 30 min incubation at room temperature, the luminescence intensity in the plates was measured using a ViewLux plate reader.
% is set by controls: 0 for no effect and ±100 for the full control effect; potency is the fitted concentration of half-maximal effect.

Row | Compound | Potency | activity change, negative = cytotoxicity
1 | O=Cc1ccccc1C=O | inactive | 
2 | Nc1ccncc1N |  | -3.35% [at 30.3 µM] (inactive)
3 | COc1ccc(-c2coc3cc(O)cc(O)c3c2=O)cc1 | inactive | 
4 | CCCCC(CC)COC(=O)CC(C(=O)OCC(CC)CCCC)S(=O)(=O)O (stereo not given) | 44 µM (active) and inactive | 
5 | C=COCCOCCOCCOC=C |  | -2.83% (inactive)
6 | Cc1cc(C)c(S(=O)(=O)O)cc1N=Nc1cc(S(=O)(=O)O)c2ccccc2c1O |  | 6.47% (inactive)
7 | COc1ccc(NC(C)=O)cc1 |  | 21.8% (inactive)
8 | COc1ccc(N)c(OC)c1 |  | -1.63% [at 30.3 µM] (inactive)
9 | COc1cc(/C=C/C(=O)O[C@H]2CC[C@]34C[C@]35CC[C@]3(C)[C@@H]([C@H](C)CCC=C(C)C)CC[C@@]3(C)[C@@H]5CC[C@H]4C2(C)C)ccc1O |  | 0.377% [at 30.3 µM] (inactive)
10 | OCCOc1ccc(OCCO)cc1 |  | 4.28% (inactive)
11 | O=C1OC2(c3ccccc31)c1cc(Br)c(O)c(Br)c1Oc1c2cc(Br)c(O)c1Br | inactive | 
12 | O=C(O)c1cc(=O)c2c(OCC(O)COc3cccc4oc(C(=O)O)cc(=O)c34)cccc2o1 | inactive | 
13 | CC(=O)OC/C=C(\C)CC/C=C(\C)CCC=C(C)C | inactive | 
14 | OCC(CO)(CO)CO | inactive | 
15 | CCN1CCC[C@H]1CNC(=O)c1c(O)c(Cl)cc(Cl)c1OC |  | -15.7% [at 30.3 µM] (inactive)
16 | COc1ccc2cc1Oc1cc3c(cc1OC)CC[N+](C)(C)[C@H]3Cc1ccc(cc1)Oc1c(OC)c(OC)cc3c1[C@@H](C2)[N+](C)(C)CC3 |  | -3.08% [at 30.3 µM] (inactive)
17 | O=C(CCS)OCC(COC(=O)CCS)(COC(=O)CCS)COC(=O)CCS |  | -1.11% (inactive)
18 | O=C(O)c1ccc([N+](=O)[O-])cc1 | inactive | 
19 | Cc1nc(-c2ccc3c(c2)CCN(CCC2CCC(NC(=O)/C=C/c4ccc(F)cc4)CC2)CC3)no1 (stereo not given) |  | -4.07% [at 30.3 µM] (inactive)
20 | CN(C)N=Nc1ccccc1 |  | -5.03% (inactive)

Row | Compound | Potency | activity change, negative = cytotoxicity
21 | CC1(C)[C@@H]2CC[C@@]1(C)[C@H](O)C2 |  | 5.86% (inactive)
22 | C=COCCCC |  | 1.39% (inactive)
23 | CCOC(=O)NCCC[Si](OCC)(OCC)OCC |  | -6.55% (inactive)
24 | CC(CN1c2ccccc2Sc2ccccc21)N(C)C (stereo not given) | inactive | 
25 | COC(=O)CC(C(C)=O)C(=O)OC (stereo not given) |  | -2.82% (inactive)
26 | CC12CCC(C(=O)C1=O)C2(C)C (stereo not given) |  | -6.12% (inactive)
27 | O=C(O)Cc1ccc(CCNS(=O)(=O)c2ccc(Cl)cc2)cc1 |  | -12.1% [at 30.3 µM] (inactive)
28 | COc1cc(C(=O)N2CCOCC2)cc(OC)c1OC |  | -1.88% [at 30.3 µM] (inactive)
29 | OC1CCCCCCCCCCC1 | inactive | 
30 | O=c1[nH]c(=O)c2cn[nH]c2[nH]1 |  | -7.67% (inactive)
31 | N=c1nc(N2CCCCC2)cc(N)n1O |  | 1.66% [at 30.3 µM] (inactive)
32 | CC(=O)N[C@@H](Cc1ccc(O)cc1)C(=O)O |  | -2.72% [at 30.3 µM] (inactive)
33 | CCOC(=O)C(C)Oc1ccc(Oc2cnc3cc(Cl)ccc3n2)cc1 (stereo not given) | inactive | 
34 | c1ccc2sc(SSN3CCOCC3)nc2c1 | inactive | 
35 | CCC(CO)CO |  | 3.39% (inactive)
36 | CCCCCCCCCCCCI |  | 2.59% (inactive)
37 | Cc1ccc(S(=O)(=O)NC(=O)NC2CCCCCCC2)cc1 |  | -9.32% [at 30.3 µM] (inactive)
38 | CC(=O)OCC(=O)[C@@]1(O)CC[C@H]2[C@@H]3CCC4=CC(=O)C=C[C@]4(C)[C@H]3[C@@H](O)C[C@@]21C |  | -1.16% [at 30.3 µM] (inactive)
39 | CN(C)c1ccc(Cc2ccc(N(C)C)cc2)cc1 | inactive | 
40 | OCCOCCN1CCN(C2=Nc3ccccc3Sc3ccccc32)CC1 | inactive | 
